PubChem BioAssay (NCATS)
Records with an inconclusive call do not appear. A call without a number means that no potency is given here. Activity calls are given as the source filed them. Calls follow the shape of the dose curve; as a rule, active = well fitted curve in the direction sought with a large enough effect; inconclusive = small, poorly fitted or top-dose-only effect, or another doubt; inactive = no such curve, though single readings can be large; an effect the other way counts as inactive or inconclusive.

Columns and labels:
[1] = tested on: Zika virus NS2B-NS3 protease; assay: Primary screen GU AMC qHTS for Zika virus inhibitors (AID 1347154); also: nearly all actives have a fitted effect of over 70% in size
Summary of the method: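 Fluorogenic AMC-substrate cleavage by noncovalent NS2B-NS3 protease complex (25 nM, pH 8.0 Tris buffer with Tween 20) followed for 15 minutes at room temperature (~20% conversion). Percent inhibition from ex340/em450 signal change, fitted by 4-parameter Hill equation.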

[2] = tested on: Zika virus NS2B-NS3 protease (unlinked); assay: Optimization of GU AMC qHTS for Zika virus inhibitors: Unlinked NS2B-NS3 protease assay (AID 1347151); also: nearly all actives have a fitted effect of over 80% in size; also: potency is read from the fitted curve at half-maximal effect
Summary of the method: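 Percent inhibition is derived from the 15-min change in AMC fluorescence, normalized against no-inhibitor and no-enzyme controls, then fitted to a 4-parameter Hill curve. Aprotinin was the intraplate control.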

[3] = tested on: Zika virus NS2B-NS3 protease (linked construct); assay: Primary screen NINDS Rhodamine qHTS for Zika virus inhibitors (AID 1347160); also: nearly all actives have a fitted effect of over 55% in size
Summary of the method: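 Purified NS2B-NS3 protease with the NS2B hydrophilic domain joined by a flexible linker (25 nM) in 10 mM Tris-HCl pH 8.0, 0.01% Tween 20, preincubated 15 min at RT with compound; Rhodamine110 peptide substrate 1.5 µM; fluorescence change over 15 min; 4-parameter Hill fit.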

[4] = tested on: Zika virus NS2B-NS3 protease (linked construct); assay: Confirmatory screen NINDS AMC qHTS for Zika virus inhibitors (AID 1347152); also: potency is read from the fitted curve at half-maximal effect; nearly all actives have a fitted effect of over 70% in size
Summary of the method: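 In this dose-response qHTS, AMC release from 10 microM Bz-Nle-KRR-AMC by 1 nM linked protease is measured over 15 minutes (about 20% conversion) at pH 8.0. Percent inhibition is fitted to a 4-parameter Hill curve.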

[5] = Confirmatory screen GU Rhodamine qHTS for Zika virus inhibitors qHTS (AID 1347157); settings: purified enzyme assay, Rhodamine110 substrate fluorescence, 15 min; also: potency is read from the fitted curve at half-maximal effect; nearly all actives have a fitted effect of over 70% in size
Summary of the method: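 In dose–response format, inhibition of unlinked protease (25 nM) was measured with 1.5 microM bis-peptide Rhodamine110 substrate. Aprotinin served as the intraplate control.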

Q: For `O=C1O[C@H](CO)[C@@H](O)[C@H](O)[C@H]1O`, which Potency [1] is on record?
A: inactive

Q: Which Potency [2] does the source give for `CN1CCC[C@@H]1Cc1c[nH]c2ccc(CCS(=O)(=O)c3ccccc3)cc12` here?
A: inactive

Q: And the Potency [1]?
A: inactive

Q: What about the Potency [3] of the same molecule?
A: inactive

Q: With `CCCCc1ncc(/C=C(\Cc2cccs2)C(=O)O)n1Cc1ccc(C(=O)O)cc1` as the molecule, how does the Potency [2] read?
A: inactive

Q: And the Potency [1]?
A: inactive

Q: And the Potency [3]?
A: inactive

Q: Which Potency [4] does the source give for `CC(C)(O)c1ccccc1CC[C@@H](SCC1(CC(=O)O)CC1)c1cccc(/C=C/c2ccc3ccc(Cl)cc3n2)c1` here?
A: 27.1 µM (active)

Q: Which Potency [1] does the source give for `CC(=O)NC(Cc1ccccc1)C(=O)O` (stereo unspecified) here?
A: inactive

Q: With `CC(=O)CCC(=O)O` as the molecule, how does the Potency [1] read?
A: inactive

Q: Which results are given for `COc1ccc(Cl)cc1C(=O)NCCc1ccc(S(=O)(=O)NC(=O)NC2CCCCC2)cc1`?
A: Potency [2]: inactive; Potency [1]: inactive; Potency [3]: inactive

Q: Which results are given for `C[C@H]1O[C@@H](n2cc(F)c(=O)[nH]c2=O)[C@H](O)[C@@H]1O`?
A: Potency [2]: inactive; Potency [1]: inactive

Q: Which results are given for `NC(=O)c1ncn([C@@H]2O[C@H](CO)[C@@H](O)[C@H]2O)n1`?
A: Potency [2]: inactive; Potency [1]: inactive

Q: For `COCCOC(=O)C1=C(C)NC(C)=C(C(=O)OC/C=C/c2ccccc2)C1c1cccc([N+](=O)[O-])c1` (stereo unspecified), which Potency [2] is on record?
A: inactive

Q: And the Potency [1]?
A: inactive

Q: Which results are given for `CC[C@H]1CN2CCc3cc(OC)c(OC)cc3[C@@H]2C[C@@H]1C[C@H]1NCCc2cc(OC)c(OC)cc21`?
A: Potency [2]: inactive; Potency [1]: inactive

Q: With `CC1=C(/C=C/C(C)=C/C=C/C(C)=C/C(=O)O)C(C)(C)CCC1` as the molecule, how does the Potency [2] read?
A: inactive

Q: And the Potency [1]?
A: inactive

Q: Which results are given for `NC(N)=NCCC[C@H](N)C(=O)O`?
A: Potency [2]: inactive; Potency [1]: inactive

Q: Which Potency [2] does the source give for `CCN(CC)CCCC(C)Nc1c2ccc(Cl)cc2nc2ccc(OC)cc12` (stereo unspecified) here?
A: 23.8 µM (active)

Q: What about the Potency [3] of the same molecule?
A: inactive

Q: With `CC(C)C(=O)c1c(C(C)C)nn2ccccc12` as the molecule, how does the Potency [2] read?
A: inactive

Q: And the Potency [1]?
A: inactive

Q: Which Potency [2] does the source give for `OCCN1CCN(CCCN2c3ccccc3Sc3ccc(Cl)cc32)CC1` here?
A: inactive

Q: What about the Potency [1] of the same molecule?
A: inactive

Q: Which Potency [2] does the source give for `Cc1c(O)cccc1C(=O)N[C@@H](CSc1ccccc1)[C@H](O)CN1C[C@H]2CCCC[C@H]2C[C@H]1C(=O)NC(C)(C)C` here?
A: inactive

Q: What about the Potency [1] of the same molecule?
A: inactive

Q: Which Potency [1] does the source give for `Nc1ccc(S(=O)(=O)Nc2ccc(Cl)nn2)cc1` here?
A: inactive

Q: With `Cc1cc(N)c2ccccc2[n+]1CCCCCCCCCC[n+]1c(C)cc(N)c2ccccc21` as the molecule, how does the Potency [2] read?
A: 23.8 µM (active)

Q: And the Potency [3]?
A: inactive

Q: What does the source list for `CC(CN(C)C)CN1c2ccccc2CCc2ccccc21` (stereo unspecified)?
A: Potency [2]: inactive; Potency [1]: inactive

Q: With `CC(=O)O[C@@]12CO[C@@H]1C[C@H](O)[C@@]1(C)C(=O)[C@H](O)C3=C(C)[C@@H](OC(=O)[C@H](O)[C@@H](NC(=O)OC(C)(C)C)c4ccccc4)C[C@@](O)([C@@H](OC(=O)c4ccccc4)[C@H]21)C3(C)C` as the molecule, how does the Potency [1] read?
A: inactive

Q: With `C#CCN(C)Cc1ccccc1` as the molecule, how does the Potency [2] read?
A: inactive

Q: And the Potency [1]?
A: inactive

Q: Which results are given for `CC1=C(CC(=O)O)c2cc(F)ccc2/C1=C\c1ccc(S(C)(=O)=O)cc1`?
A: Potency [2]: inactive; Potency [1]: inactive

Q: Which Potency [1] does the source give for `NS(=O)(=O)c1cc2c(cc1C(F)(F)F)NC(Cc1ccccc1)NS2(=O)=O` (stereo unspecified) here?
A: inactive

Q: What does the source list for `Nc1ncnc2c1ncn2[C@@H]1O[C@H](CO)[C@@H](O)[C@H]1O`?
A: Potency [2]: inactive; Potency [1]: inactive

Q: Which Potency [2] does the source give for `CC(C(O)c1ccc(O)cc1)N1CCC(Cc2ccccc2)CC1` (stereo unspecified) here?
A: inactive

Q: And the Potency [1]?
A: inactive

Q: And the Potency [3]?
A: inactive

Q: Which results are given for `CC(C)(C(=O)O)c1ccc(C(O)CCCN2CCC(C(O)(c3ccccc3)c3ccccc3)CC2)cc1` (stereo unspecified)?
A: Potency [2]: inactive; Potency [1]: inactive; Potency [3]: inactive

Q: Which Potency [2] does the source give for `CNC(=O)Oc1ccc2c(c1)[C@]1(C)CCN(C)[C@@H]1N2C` here?
A: inactive

Q: What about the Potency [1] of the same molecule?
A: inactive

Q: What about the Potency [3] of the same molecule?
A: inactive

Q: Which Potency [5] does the source give for `COc1ccc2c(c1)C(=O)N(CCc1ccc(S(=O)(=O)NC(=O)NC3CCCCC3)cc1)C(=O)C2(C)C` here?
A: 27.8 µM (active)
